Shn3 inh set2 = reduces Shn3 3'UTR luciferase signal in osteoblasts. Clone20 osteoblast Shn3 3'UTR firefly luciferase, 24 h. inhibition, % at 12.5 µM. 0.52% of 360,000 active. AID 588674;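 active = mean inhibition of at least 75% with every replicate also reaching 75%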
LMP1 NFkB inh = reduces LMP1-driven NF-kappaB luciferase signal; AID 504558; 0.69% of 350,000 active; LMP1-induced NF-kappaB luciferase reporter cells, luminescence; inhibition, % at 12.5 µM; in the data active = inhibition above about 41%
PAX8 reporter = lowers PAX8-driven luciferase in RMG-I cells. inhibition, % at 12.6 µM. RMG-I TPO-luciferase reporter, SteadyGlo, 24 h. 1.2% of 360,000 active;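 active = mean replicate inhibition at least 60% with every replicate also reaching 60%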;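 note: luciferase light reporting Pax8 driven TPO promoter activity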
aSyn UTR inh = MLPCN primary screen, SNCA 5' untranslated region | inhibition, % (tested at 7.5 µM) | alpha-synuclein 5'UTR reporter, inhibitor activity | 0.82% of 300,000 active | AID 1813; in the data active = inhibition above about 60%;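 note: H4 neuroglioblastoma cells stably carrying SNCA 5'UTR luciferase fusion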
MITF TRPM1 inh = reduces MITF-dependent TRPM1 promoter luciferase signal. inhibition, % at 12.5 µM. 0.83% of 330,000 active. SK-MEL-5 TRPM1 promoter luciferase, 24 h. AID 488899;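 active = mean inhibition across replicates of 60% or more, whatever share of single replicates reaches that level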
Each line names hits and unclear results; the compound was inactive in the other large screens; ! = not active in a repeat. Compounds with a hit are over-represented: about 2.1% of the library has one in this group of screens.

CC1(C)Cc2ccccc2C2=NNC(=O)C2=N1	MITF TRPM1 inh 96
O=C(C[C@@H]1C[C@@H]2c3cc(NC(=O)NC4CCCC4)ccc3O[C@@H]2[C@@H](CO)O1)NCc1ccc(Oc2ccccc2)cc1	none (no result: Shn3 inh set2, LMP1 NFkB inh, aSyn UTR inh, MITF TRPM1 inh)
CC(O)CC(=O)OC[C@]12CC[C@H]3[C@@](C)(CC[C@H]4C(C)(C)CCC[C@]34C)[C@@H]1CC(C1=CC(=O)OC1O)O2 (some centres not stated)	Shn3 inh set2 93 (no result: LMP1 NFkB inh, PAX8 reporter, aSyn UTR inh, MITF TRPM1 inh)
CCn1cnc2cc(NCc3ccc(OC)cc3)ccc21	none (no result: PAX8 reporter)
COc1ccc(S(=O)(=O)N(C)C[C@@H]2OCCCC[C@H](C)Oc3ccc(NC(=O)CCCN(C)C)cc3C(=O)N([C@H](C)CO)C[C@H]2C)cc1	none (no result: Shn3 inh set2, LMP1 NFkB inh, aSyn UTR inh, MITF TRPM1 inh)
C=CCC[C@H](Cc1ccc(F)cc1)C(=O)OC[C@@H](NC(=O)[C@@H](CC=C)CC(=O)N[C@@H](CO)Cc1ccccc1)C(C)(C)C	PAX8 reporter 108.0 (no result: aSyn UTR inh)
Cc1ccc(NC(=O)/C=C/c2ccc([N+](=O)[O-])s2)cc1	MITF TRPM1 inh 81.9
CCOc1ccc(C(NC(=O)CC)c2c(O)ccc3ccccc23)cc1 (configuration not stated)	none
CN(C(=O)c1cccc(NC(=O)Cc2cccc(NC(=O)C3CCN(C(=O)CCc4ccccc4)CC3)c2)c1)C1CC1	none (no result: aSyn UTR inh)
CC(=O)N[C@H]1C(O)O[C@H](CO)[C@@H](O)[C@@H]1O (some centres not stated)	none
CCOc1ccc(NC(=O)c2ccccn2)cc1	LMP1 NFkB inh 65.5, PAX8 reporter 65.1, aSyn UTR inh 104.3, MITF TRPM1 inh 61.7
O=C(Nc1ccc(C(=O)O)cc1)Nc1ccc([N+](=O)[O-])cc1	none
O=C(Nc1ccccc1)N1N=C(c2ccc(F)cc2)CC1c1ccc(F)cc1 (configuration not stated)	PAX8 reporter 82.0
CN(C(=O)COc1ccccc1C(=O)NCCOc1ccccc1)c1ccccc1	Shn3 inh set2 93.7, PAX8 reporter 74.0
COc1ccccc1C1(CC(=O)O)CCOC(C)(C)C1 (configuration not stated)	LMP1 NFkB inh 68.5 (no result: PAX8 reporter)
COc1ccc(N2CSC(=S)N(c3ccc(OC)cc3)C2)cc1	none (no result: aSyn UTR inh, MITF TRPM1 inh)
CC(=O)Nc1ccc(NC(=O)CCCSc2nc3ccccc3s2)cc1	none
CCc1cccc(CC)c1NC(=O)/C(C#N)=C/c1ccccc1C(F)(F)F	MITF TRPM1 inh 89
c1ccc(-c2cc3ncccc3cn2)cc1	none (no result: aSyn UTR inh)
Cn1cc(C(=O)c2ccc(Cl)cc2Cl)cc1C(=O)N/N=C(\N)COc1ccc(Cl)cc1Cl	aSyn UTR inh 64.9 (no result: PAX8 reporter)
CC(C)C[C@@H](CN1CCCC1CN1C(=S)NC[C@@H]1Cc1ccc(O)cc1)N1C[C@H](Cc2ccc(O)cc2)N(CC2CCCCCC2)C1=S (some centres not stated)	PAX8 reporter 82.2 (no result: aSyn UTR inh)
COC1=CC(=O)C=C(OC)C1=O	Shn3 inh set2 97.3, LMP1 NFkB inh 82.6, PAX8 reporter 78.0 (no result: aSyn UTR inh)
O=C(/C=C/c1ccccc1)NCCc1ccc2c(c1)OCCO2	PAX8 reporter 69.4
CC(=O)c1sc(NC(=O)c2cnc(Cl)c(Cl)c2)nc1C	none
COc1ccc(C2=Nn3c([n+](C)c4ccccc43)SC2)cc1	PAX8 reporter 83.8
COc1cccc(CNC(=O)c2cc3oc4ccccc4c3n2C)c1OC	none (no result: PAX8 reporter)
COc1cc(C=CC(=O)c2cc(OC)c(OC)c(OC)c2)cc(OC)c1OC	PAX8 reporter 96, MITF TRPM1 inh 67 (no result: aSyn UTR inh)
Cc1ccc(-n2nc3ccc(NC(=O)/C=C/c4ccco4)cc3n2)cc1	PAX8 reporter 68.4
O=C(Nc1ccc(C(F)(F)F)cc1)N1C[C@@H]2N[C@H](C1)C2c1ccc(/C=C/c2ccccc2)cc1 (some centres not stated)	PAX8 reporter 90.4! (no result: Shn3 inh set2, LMP1 NFkB inh, aSyn UTR inh, MITF TRPM1 inh)
CC(C)NC(=O)Nc1ccc2c(c1)CC(=O)N([C@@H](C)CO)C[C@H](C)[C@@H](CN(C)C(=O)NC(C)C)O2	none (no result: Shn3 inh set2, LMP1 NFkB inh, aSyn UTR inh, MITF TRPM1 inh)
Cc1n[nH]c(=O)nc1NCCN(C)C	none
Cc1oc(-c2ccc(Cl)cc2)nc1CN1CCC(C(=O)NCCCN2CCCC2=O)CC1	none
C[C@@H]1CN([C@H](C)CO)C(=O)c2cc(NC(=O)Nc3ccc(C(F)(F)F)cc3)ccc2O[C@@H](C)CCCCO[C@@H]1CN(C)C(=O)NC1CCCCC1	PAX8 reporter 85.9 (no result: Shn3 inh set2, LMP1 NFkB inh, aSyn UTR inh, MITF TRPM1 inh)
CCNC(=O)N(CC)C[C@H]1N[C@@](Cc2ccccc2)(C(=O)OC)[C@H]2C(=O)N(Cc3ccccc3)C(=O)[C@@H]12	none (no result: aSyn UTR inh)
Cc1cc(C)nc(N/N=C/c2cccc3ccccc23)n1	PAX8 reporter 82
CCn1c2ccccc2c2cc(/C=N/NC(=O)c3ccccc3C)ccc21	LMP1 NFkB inh 87.0
COc1ccc(C)c2sc(N(CCCN(C)C)C(=O)c3ccc(S(=O)(=O)N4CCc5ccccc5C4)cc3)nc12	Shn3 inh set2 92.5, PAX8 reporter inconclusive, aSyn UTR inh 91.1, MITF TRPM1 inh 96.0
O=[N+]([O-])c1ccc(C(=S)N2CCC(Cc3ccccc3)CC2)cc1	none
COc1ccc(-c2nc3c(C(=O)NCCN(C)C)cccc3c3ccccc23)cc1	none (no result: aSyn UTR inh)
C[C@H]1CN([C@@H](C)CO)C(=O)Cc2cc(NC(=O)c3ccncc3)ccc2O[C@@H]1CN(C)Cc1ccccc1	none (no result: Shn3 inh set2, LMP1 NFkB inh, aSyn UTR inh, MITF TRPM1 inh)
S=c1nc[nH]c2nc[nH]c12	PAX8 reporter 75!, aSyn UTR inh 67
COc1cc(-c2nnn(CC(=O)N3CCOCC3)n2)cc(OC)c1OC	none
C[C@@H]1CN([C@H](C)CO)C(=O)c2cc(NC(=O)C3CCCCC3)ccc2O[C@H]1CN(C)C	none (no result: Shn3 inh set2, LMP1 NFkB inh, aSyn UTR inh, MITF TRPM1 inh)
N#C/C(=N/Nc1ccc(OC(F)(F)F)cc1)C(N)=S	PAX8 reporter 81
O=C(Oc1c(CN2CCOCC2)cc(Cl)c2cccnc12)c1ccccc1F	aSyn UTR inh 105.8, MITF TRPM1 inh 68.5
CC(=O)Oc1ccc2ccccc2c1C(NC(=O)Cc1ccccc1)c1ccc(Cl)cc1 (configuration not stated)	PAX8 reporter 85
O=[N+]([O-])c1ccc(C=NNC(=S)NN=Cc2ccc([N+](=O)[O-])cc2)cc1	none (no result: aSyn UTR inh)
COc1cccc(-c2ccc3c(c2)[C@H]2[C@H](CCN2S(=O)(=O)c2ccccc2C)[C@H](CO)N3C)c1	none (no result: Shn3 inh set2, LMP1 NFkB inh, aSyn UTR inh, MITF TRPM1 inh)
C=CCN1C(=O)[C@]2(O[C@H](CCn3cc([C@H](O)c4ccccc4)nn3)[C@@H]([Si](C)(C)c3ccc(OC)cc3)[C@@H]2C)c2cc(N3CCOC3=O)ccc21	none (no result: Shn3 inh set2, LMP1 NFkB inh, aSyn UTR inh, MITF TRPM1 inh)
Cc1ccc(NC(=O)c2cccc(NC(=O)/C=C/c3ccco3)c2)cc1C	none
Cc1ccc(-c2csc(N3CCN(c4cc5c(cc4Cl)nc(C)n5CCN4CCCCC4)CC3)n2)cc1	none
NC(=S)N/N=C/c1cccc(O)c1O	none
CN(C)CC(CCC(CN(C)C)C(O)(c1ccccc1)c1ccccc1)C(O)(c1ccccc1)c1ccccc1 (configuration not stated)	PAX8 reporter 86.7, aSyn UTR inh 101.2 (no result: Shn3 inh set2, LMP1 NFkB inh, MITF TRPM1 inh)
N#Cc1c(NC(=O)CSc2ncn[nH]2)sc2c1CCCCC2	aSyn UTR inh 82, MITF TRPM1 inh 80 (no result: PAX8 reporter)
COc1cccc(C#Cc2ccc([C@@H]3[C@@H](C#N)N(C(=O)C4CCC4)[C@@H]3CO)cc2)c1	none (no result: Shn3 inh set2, LMP1 NFkB inh, aSyn UTR inh, MITF TRPM1 inh)
Cc1cccc(C)c1NC(=S)N=Nc1c(O)n(C)c2ccc(S(=O)(=O)N3CCOCC3)cc12	aSyn UTR inh 71.4
CN(C)CCNC(=O)c1cccc2nc3c(ccc4ccccc43)nc12	MITF TRPM1 inh 86 (no result: aSyn UTR inh)
COc1ccc([Si](C)(C)[C@H]2[C@H](CCO)O[C@@]3(C(=O)N(Cc4ccccc4)c4ccc(NC(C)=O)cc43)[C@@H]2C)cc1	none (no result: Shn3 inh set2, LMP1 NFkB inh, aSyn UTR inh, MITF TRPM1 inh)
Cc1ccc(-c2noc(CCC(=O)NCC3CCCO3)n2)cc1 (configuration not stated)	none (no result: PAX8 reporter)
CN1CCN(CC(=O)N2CCn3c4c(c5cc(C6CCCCC6)ccc53)CCCC42)CC1 (configuration not stated)	MITF TRPM1 inh 64.6 (no result: PAX8 reporter)
CCc1cccc(N=c2c([N+](=O)[O-])nn(-c3ccc4c(c3)OCCO4)n2O)c1	PAX8 reporter 101
C[C@@H]1CCCCO[C@H](CN(C)S(=O)(=O)c2ccccc2)[C@H](C)CN([C@@H](C)CO)C(=O)c2cc(NS(=O)(=O)c3ccc(F)cc3)ccc2O1	none (no result: Shn3 inh set2, LMP1 NFkB inh, aSyn UTR inh, MITF TRPM1 inh)

High-throughput results (PubChem)
